Measured values reported in the supplement of paper PMC10981050.
Values joined by “and” are separate entries in the source; they are usually repeats but may differ in a detail not shown here. Equal values may be shown once. Where a name gives a salt, the structure may show the parent alone.

Experiments:
Assay in all cases: cell viability relative to vehicle control; higher = less cytotoxic
Conditions in all cases: 10 µM
K562 = tested on: K562
Summary of the method: (§1)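 Four leukaemia lines, as CRISPR-edited mutant clones and isogenic wild-type clones, were tested against Selleck bioactive, kinase and epigenetic probe libraries after removal of identity-inconsistent compounds. Cells were exposed to a single 10 µM dose for 48 h, and CellTiter-Glo luminescence was then read. Viability was calculated relative to the on-plate vehicle control.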

MARIMO = tested on: MARIMO
Summary of the method: as §1

MOLM14 = tested on: MOLM14
Summary of the method: as §1

OCI-AML2 = tested on: OCI-AML2
Summary of the method: as §1

Row | SMILES | cell viability (K562; SRSF2 genotype: SRSF2 P95H/wt) | cell viability (K562; SRSF2 genotype: SRSF2 wt/wt) | cell viability (MARIMO; SRSF2 genotype: SRSF2 P95H/wt) | cell viability (MARIMO; SRSF2 genotype: SRSF2 wt/wt) | cell viability (MOLM14; SRSF2 genotype: SRSF2 P95H/wt) | cell viability (MOLM14; SRSF2 genotype: SRSF2 wt/wt) | cell viability (OCI-AML2; SRSF2 genotype: P95H/wt) | cell viability (OCI-AML2; SRSF2 genotype: wt/wt)
1 | O=[N+]([O-])c1ccc(Nc2nc(N3CCOCC3)nc(N3CCOCC3)n2)cc1 | 99% and 99.5% | 95.7% | 95.7% | 95.8% | 112% | 99.8% | 107% | 116%
2 | NC(C=O)C(O)C(O)C(O)CO (centres undefined) [Glucosamine sulfate] | 99.5% and 102% | 100% | 101% | 105% | 104% | 108% | 104% | 104%
3 | CCCCCOc1ccccc1/C(=C\SC)n1ccnc1 [Neticonazole Hydrochloride] | 66.4% and 59.1% | 68.9% | 45.7% | 39% | 59.7% | 54.8% | 25.7% | 26%
4 | C=C(C(=O)O)C1CCC(C)C2CCC(C)=CC12 (centres undefined) [Artemisic acid] | 114% and 110% | 113% | 108% | 90.8% | 104% | 108% | 99.1% | 103%
5 | Cc1ccc(-c2cc(C(F)(F)F)nn2-c2ccc(S(N)(=O)=O)cc2)cc1 [Celecoxib] | 94.3% and 106% | 94.1% | 99.1% | 104% | 101% | 101% | 122% | 96.5%
6 | O=c1oc2c(O)c(O)cc3c(=O)oc4c(O)c(O)cc1c4c23 [Ellagic acid] | 92.7% and 105% | 93.7% | 96.3% | 105% | 106% | 103% | 101% | 101%
7 | Nc1nc(CC(=O)Nc2ccc(CCNC[C@H](O)c3ccccc3)cc2)cs1 [Mirabegron (YM178)] | 102% and 111% | 107% | 103% | 114% | 101% | 103% | 110% | 93.1%
8 | CCCCCCCCCCCCCC(=O)OCC(COC(=O)CCCCCCCCCCCCC)OC(=O)CCCCCCCCCCCCC [Tritetradecanoin] | 107% and 104% | 103% | 100% | 107% | 101% | 102% | 102% | 107%
9 | C=C1CCC[C@]2(C)C[C@@H]3OC(=O)C(C)=C3C[C@@H]12 [Atractylenolide II] | 107% and 105% | 99.7% | 96.8% | 102% | 101% | 106% | 103% | 106%
10 | C/C=C(/C)C(=O)OC(C)(C)[C@@H]1Cc2c(ccc3ccc(=O)oc23)O1 [Columbianadin] | 99.8% and 97.1% | 99.2% | 87.8% | 86.5% | 102% | 98.4% | 72.8% | 77.5%
11 | CCOC(=O)[C@H](CCc1ccccc1)N[C@H]1CS[C@H](c2cccs2)CN(CC(=O)O)C1=O [Temocapril HCl] | 102% and 101% | 98.8% | 101% | 113% | 99.7% | 102% | 102% | 111%
12 | C#C[C@]1(O)CC[C@H]2[C@@H]3CCC4=CCCC[C@@H]4[C@H]3C(=C)C[C@@]21CC [Desogestrel] | 77.9% and 78.3% | 78.7% | 75.4% | 81.7% | 71.4% | 79.9% | 61% | 63%
13 | CN(C/C=C/C#CC(C)(C)C)Cc1cccc2ccccc12 [Terbinafine] | 99.7% and 97.5% | 103% | 96.2% | 108% | 104% | 105% | 105% | 110%
14 | COc1ccc(S(=O)(=O)Nc2cc(-c3c(O)ccc4ccccc34)c(O)c3ccccc23)cc1 | 7.52% and 4.96% | 34.5% | 0.33% | 0.36% | 0.32% | 0.34% | 0.37% | 0.35%
15 | O=c1c(-c2ccc(O)cc2)coc2cc(O[C@@H]3O[C@H](CO)[C@@H](O)[C@H](O)[C@H]3O)cc(O)c12 [Genistin (Genistoside)] | 95.5% and 108% | 94.7% | 94.6% | 98% | 89% | 99.7% | 92.1% | 93.4%
16 | CNc1cc(-c2cccc(Cl)c2Cl)nc(N)n1 | 15.8% and 28.9% | 29.6% | 12.2% | 9.54% | 9.14% | 2.78% | 6% | 11.5%
17 | CO[C@H]1C[C@H](O[C@H]2[C@H](C)O[C@@H](O[C@@H]3/C(C)=C/C[C@@H]4C[C@@H](C[C@]5(C=C[C@H](C)[C@@H](C6CCCCC6)O5)O4)OC(=O)[C@@H]4C=C(C)[C@@H](O)[C@H]5OC/C(=C\C=C\[C@@H]3C)[C@]54O)C[C@@H]2OC)O[C@@H](C)[C@@H]1O [Doramectin] | 33% and 39.8% | 37.1% | 36.8% | 29.4% | 24.6% | 29.9% | 15.3% | 17.3%
18 | C/C=C(\C)C(=O)OC1c2c(ccc3ccc(=O)oc23)OC(C)(C)C1OC(=O)/C(C)=C/C (centres undefined) [Paeruptorin B] | 92.7% and 97.1% | 89.7% | 86.9% | 96.3% | 89.7% | 92.3% | 93.8% | 103%
